Screening data from PubChem BioAssay.
GCN5L2 inh: blocks human GCN5L2 histone acetyltransferase; Q92830; GCN5L2 HAT assay, ThioGlo1 CoA-SH fluorescence; Potency, µM (doses to about 58.9 µM), inactives show at the top dose activity change, negative = inhibition, most hits filed as inhibitors; actives 0.21% (n = 390,000); AID 504327
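GCN5L2 (20nM final) in 50mM HEPES, 0.1mM EDTA pH 7.5, 0.01% Tween-20 was preincubated 15 min at room temperature with compound, then given ThioGlo1 (50uM), H3(1-25) peptide (75uM) and acetyl-CoA (70uM); CoA-thiol fluorescence (Ex340/Em540) was read at 0 and 20 min.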
TDP1 block: blocks human tyrosyl-DNA phosphodiesterase 1. recombinant TDP1, AlphaScreen DNA substrate cleavage. Potency, µM (titrated, usually from 130 µM), without a hit: top-dose activity change, negative = inhibition, actives largely listed as inhibitors. actives 0.28% (n = 350,000). AID 485290; further: nearly all actives have a fitted effect of over 40% in size
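Steps: enzyme plus compound, 15 min RT; add biotin/phosphotyrosine-FITC oligonucleotide (15 nM final), react 5 min; add donor/acceptor beads (10 ug/ml final), 10 min; read AlphaScreen. Tdp1 at 1 nM final.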
PLK1 PBD inh: inhibitors of human PLK1 polo-box domain binding. Plk1 PBD binding of FITC phosphopeptide, fluorescence polarization. Potency, µM, for the others: max response, negative = inhibition, usual class: inhibitors. AID 720504. P53350. actives 2.8% (n = 360,000); further: series mostly up to about 57 µM; nearly all actives have a fitted effect of over 65% in size
Target sequence (P53350 whole entry, looked up, the tested form may be a part): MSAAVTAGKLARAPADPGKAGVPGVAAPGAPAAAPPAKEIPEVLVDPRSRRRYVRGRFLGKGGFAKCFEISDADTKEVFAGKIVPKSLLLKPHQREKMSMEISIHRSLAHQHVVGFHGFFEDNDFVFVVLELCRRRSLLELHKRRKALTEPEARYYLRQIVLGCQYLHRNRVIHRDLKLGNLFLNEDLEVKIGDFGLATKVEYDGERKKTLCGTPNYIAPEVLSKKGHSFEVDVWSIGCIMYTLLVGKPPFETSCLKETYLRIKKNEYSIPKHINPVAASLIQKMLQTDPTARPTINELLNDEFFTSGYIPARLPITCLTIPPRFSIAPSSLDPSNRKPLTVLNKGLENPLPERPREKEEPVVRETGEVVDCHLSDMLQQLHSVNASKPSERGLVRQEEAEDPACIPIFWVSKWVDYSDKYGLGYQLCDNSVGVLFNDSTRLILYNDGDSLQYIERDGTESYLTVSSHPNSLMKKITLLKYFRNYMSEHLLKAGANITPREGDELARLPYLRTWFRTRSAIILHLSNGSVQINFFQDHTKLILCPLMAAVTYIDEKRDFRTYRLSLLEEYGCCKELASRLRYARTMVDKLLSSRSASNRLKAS
TDP1 cell noCPT: qHTS for Inhibitors of human tyrosyl-DNA phosphodiesterase 1 (TDP1): qHTS in cells in absence of CPT | actives 15% (n = 420,000) | Potency, µM (series often up to 46.2 µM), for inactives: at the highest dose activity change, negative = growth inhibition, hits mostly inhibitors | AID 686978, 2013 | DT40 Tdp1-/- hTDP1 cells, no CPT, ATP luminescence, 48 h; further: nearly all actives have a fitted effect of over 55% in size
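Cells were dispensed at 400 per well, compounds added by pin tool, plates incubated ≥48 hr at 37 °C, then CellTiter-Glo added for 30 min at room temperature before luminescence reading. Line: DT40 Tdp1-/- complemented with hTDP1; camptothecin omitted.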
TDP1 cell CPT: growth inhibition of DT40 Tdp1-/-;hTDP1 cells with camptothecin (screen for TDP1 inhibitors); chicken DT40 Tdp1-/-;hTDP1 cells + 20 nM CPT, ATP luminescence, 48 h; Potency, µM (series often up to 46.2 µM), inactives show top-dose activity change, negative = growth inhibition, actives largely listed as inhibitors; actives 12% (n = 420,000); AID 686979; further: nearly all actives have a fitted effect of over 55% in size
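Chicken DT40 Tdp1-/- cells stably complemented with human TDP1 were seeded at 400 cells/well in medium containing 20 nM camptothecin, exposed to pin-transferred compounds, and grown at 37 °C for at least 48 hr. Viability was read as ATP luminescence.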
VDR inh: blocks the human vitamin D receptor; P11473; VDR-SRC2-3 peptide fluorescence polarization, 2 h; Potency, µM, for inactives: max response, negative = inhibition, most hits filed as inhibitors; actives 0.93% (n = 400,000)
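Compounds are added to VDR with labelled SRC2-3 coactivator peptide and held 2 h at room temperature. Inhibition of the VDR–peptide interaction is then read as a change in fluorescence polarization.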
Active calls of the source: *; ? = inconclusive; nt = no result given. In the library only some 18% were active in any assay of this set; here they are far more common. The call rests on the fitted dose curve; in most records, active means well fitted curve in the direction sought with a large enough effect; inconclusive means small, poorly fitted or top-dose-only effect, or another doubt; inactive means no such curve, though single readings can be large; an effect the other way counts as inactive or inconclusive. On the % scale 0 is the no-effect control and ±100 the full control effect; potency means the concentration at half of the fitted maximal effect.

SMILES	GCN5L2 inh	TDP1 block	PLK1 PBD inh	TDP1 cell noCPT	TDP1 cell CPT	VDR inh
Cc1ccc(NC(=O)COC(=O)CCC2CCCC2)cc1S(=O)(=O)N1CCOCC1	-1%	-4%	1%	-28%	-6%	-28%
COc1ccc(C(=O)N2CCCC(CCC(=O)NCc3ccc(F)c(F)c3)C2)o1 (configuration not stated)	1%	3%	?	-26%	-25%	?
COC(=O)c1c(NC(=O)COC(=O)[C@@H](NS(=O)(=O)c2cccc(Cl)c2)C(C)C)sc2c1CCC2	-6%	8%	-1%	?	?	-21%
CCCCNC(=O)CSc1nc2cc3c(cc2c(=O)n1Cc1ccco1)OCO3	2%	1%	4%	16µM*	18µM*	-11%
CCOC(=O)C1=CCN(S(=O)(=O)c2ccccc2)C1c1ccccc1 (configuration not stated)	nt	nt	3%	?	?	nt
Cc1ccccc1S(=O)(=O)N1C[C@H]2CON(C)[C@H]2C[C@H]1c1cccc(Oc2ccccc2)c1	nt	nt	-2%	18µM*	?	-11%
COc1ccc(-n2cnc3c(c2=N)C(c2cccc(OC)c2)c2c(ccc4ccccc24)O3)cc1 (configuration not stated)	nt	7%	nt	nt	nt	nt
COc1ccc(-c2c(C)nn3c(Cl)c(C)c(C)nc23)cc1	-2%	nt	-17%	?	-6%	-6%
CCOC(=O)c1noc2ncnc(NCc3ccccc3OC)c12	4%	5%	nt	-16%	?	17%
CCCNC(=O)NC(=O)COC(=O)c1ccc(OC)c(S(=O)(=O)N2CCCc3ccccc32)c1	-13%	6%	-5%	-15%	?	14%
CCc1ccc(OCC(O)CN2CCC(CN3C(=O)c4cccc5cccc(c45)C3=O)CC2)cc1 (configuration not stated)	-4%	5%	3%	21µM*	15µM*	12%
CCOc1ccc(NC(=O)CN(C)C(=O)C2CCN(C(=O)Nc3ccccc3)CC2)cc1OCC	nt	nt	-14%	2%	-16%	5%
O=C(NCc1ccccc1)C(c1ccc(C(F)(F)F)cc1)N1CCN(CCN2CCOCC2)CC1 (configuration not stated)	nt	nt	9%	-28%	-9%	nt
COC(=O)N1C(=O)[C@](Cc2ccccc2)(c2ccccc2)N1C(=O)OC	1%	nt	15µM*	12µM*	13µM*	89µM*
NCCNc1ccc([N+](=O)[O-])c(NC2CC2)c1	-4%	6%	-14%	?	?	-14%
CC(C)Cn1c(C23CC4CC(CC(C4)C2)C3)n[nH]c1=S	-10%	nt	2%	?	?	-21%
CCc1ccccc1NC(=O)Cn1nnc2sc3c(c2c1=O)CCC(C(C)(C)C)C3 (configuration not stated)	-12%	0%	nt	15µM*	16µM*	-3%
CCCn1cc(C(=O)N(C)C2CCCN(Cc3ccccc3F)C2)c(C)n1 (configuration not stated)	-19%	2%	-1%	-1%	12%	-6%
CC[C@@]1(C(=O)OC)N[C@H](CN(C)C(=O)NC(C)C)[C@@H]2C(=O)N(C)C(=O)[C@@H]21	-2%	0%	-1%	-2%	1%	20%
Nc1cc2nc[nH]c2cc1N	-7%	79µM*	1%	?	?	8%
CC(=O)C1=CCC(c2ccccc2)N(S(=O)(=O)c2ccc(Cl)cc2)C1 (configuration not stated)	nt	nt	-8%	15µM*	?	nt
